RPL19A-GFP yeast – RPL19A-GFP expression modulators in yeast, primary screen, cell-based, S. cerevisiae, multiplex flow cytometry, MLPCN | S. cerevisiae RPL19A-GFP strain, 3 h; stronger effect = lower value | percent response vs DMSO, % at 10 µM | 330,000 compounds, 0.3% hits;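 active means percent response vs DMSO below 50%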;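 further: median channel GFP fluorescence of the barcoded RPL19A-GFP strain; lower means less RPL19A-GFP as with rapamycin TOR inhibition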
AGP1 TOR yeast – modulators of AGP1-GFP expression in yeast TOR pathway, primary screen, cell-based, multiplex flow cytometry, S. cerevisiae, MLPCN library; GFP response vs DMSO, % at 10 µM; AID 2066, 2009; 320,000 compounds, 0.02% hits; 3 h; GFP as percent of DMSO wells;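 active means GFP response relative to DMSO above a set limit, near screen average plus 3 SD, cut at about 150% in these data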;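 further: median GFP channel fluorescence of the gated AGP1 strain per well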
MEP2-GFP yeast – modulators of MEP2-GFP levels in yeast, primary screen, S. cerevisiae, multiplex flow cytometry, MLPCN library; 330,000 compounds, 0.51% hits; AID 2016, 2009; GFP response vs DMSO, % at 10 µM; S. cerevisiae MEP2-GFP strain, 3 h; 100% = DMSO control level;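 active means GFP response versus DMSO above a set limit, roughly screen mean plus 3 SD, cut at about 180% in these data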;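 further: median GFP fluorescence of the barcode-gated MEP2-GFP cells per well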
LAP4 TOR yeast – modulators of LAP4-GFP expression in yeast, primary screen, S. cerevisiae, multiplex flow cytometry, MLPCN library. 3 h; median GFP as percent of DMSO wells. GFP response vs DMSO, % at 10 µM. 320,000 compounds, 0.34% hits;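 active means GFP response vs DMSO above a set limit, about the screen mean plus 3 SD, cut at about 150% in these data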
CIT2-GFP yeast – modulators of CIT2-GFP expression in yeast, primary screen, S. cerevisiae, GFP fusion, multiplex flow cytometry, MLPCN library. AID 2029, 2009. S. cerevisiae CIT2-GFP strain, 3 h; 100 means same as DMSO wells. 320,000 compounds, 0.065% hits. GFP response vs DMSO, % at 10 µM;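 active means GFP response relative to DMSO above a set limit, near the screen mean plus 3 SD, cut at about 150% in these data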;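 further: ratio of well median GFP fluorescence to mean of DMSO wells on the plate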
LAP4-GFP pick2 – LAP4-GFP expression modulators in yeast, confirmation, cell-based, second cherry pick, flow cytometry; shares compounds with LAP4 TOR yeast; 590 compounds, 20% hits; AID 2621, 2010; GFP response vs DMSO, % at 10 µM; S. cerevisiae LAP4-GFP strain, 3 h;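 active means GFP signal as percent of the solvent control above about 150%, meaning raised reporter expression, limit read from the data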
MEP2-GFP pick2 – modulators of MEP2-GFP levels in yeast, confirmation, S. cerevisiae, flow cytometry GFP, second cherry picks; shares compounds with LAP4 TOR yeast; S. cerevisiae MEP2-GFP strain, 3 h; GFP response vs DMSO, % at 10 µM; 590 compounds, 10% hits;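 active means GFP signal above 150% of the solvent control wells, that is a rise of more than half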;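 further: median channel GFP fluorescence of all gated yeast cells per well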
RPL19A GFP CP2 – RPL19A-GFP modulators in TOR pathway yeast, confirmation, cell-based, S. cerevisiae, flow cytometry, second cherry pick. shares compounds with LAP4 TOR yeast. GFP response vs DMSO, % at 10 µM. 590 compounds, 3% hits. AID 2623, 2010. S. cerevisiae RPL19A-GFP strain, 3 h; stronger effect = lower value; 100% means same as DMSO wells;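 active means under 65% GFP response relative to DMSO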;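 further: median GFP channel fluorescence per well over the all cells gate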
CIT2-GFP pick2 – modulators of CIT2-GFP expression in yeast, confirmation, flow cytometry, second cherry pick, single plex; shares compounds with LAP4 TOR yeast; S. cerevisiae CIT2-GFP strain, 3 h; DMSO control wells read 100%; GFP response vs DMSO, % at 10 µM; 590 compounds, 8% hits;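 active means GFP response vs DMSO above about 150%, limit read from the data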;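 further: median green fluorescence per well over all gated yeast cells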
AGP1-GFP pick2 – AGP1-GFP expression modulators, hit retest, confirmation, cell-based, flow cytometry, S. cerevisiae, cherry pick set 2; 590 tested, under 10 active; S. cerevisiae AGP1-GFP strain, 3 h; percent response vs DMSO, % at 10 µM; shares compounds with LAP4 TOR yeast;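 active means over 150 percent of DMSO response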;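 further: median GFP channel fluorescence over all cells without mother daughter split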
Yeast autofluor – compound autofluorescence in yeast s288c, dose response, artefact control for yeast TOR pathway GFP screen, s288c strain; shares compounds with LAP4 TOR yeast; S. cerevisiae s288c, 520 nm autofluorescence, flow cytometry, 3 h; stronger effect = higher value; zero means same as solvent-only cells; fluorescence change (kMESF span) at 33 µM; 610 tested, under 10 active; AID 2757, 2010;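 active means fluorescence span over the dose series, or activity score, above about 33, limit read from the data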
Yeast autofl DR – autofluorescence of compounds in yeast s288c, dose response, artefact control for yeast TOR pathway GFP screen, primary hits, KU SAR, s288c parental | shares compounds with LAP4 TOR yeast | S. cerevisiae s288c parental, compound autofluorescence, flow cytometry, 3 h | fluorescence change (span) at 33 µM | 110 tested, under 10 active | AID 488829, 2010;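 active means fluorescence change span, or the activity score built from it, above 25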
TORC1 bypass gr – wild-type yeast growth inhibition sparing TORC1 bypass cells, mechanism study for yeast TOR pathway GFP screen, BY4741 wild type, TORC1 bypass strain; shares compounds with LAP4 TOR yeast; S. cerevisiae BY4741 spot growth rating, 48-72 h; stronger effect = lower value; growth rating (0-3) at 30 µM; 120 tested, under 10 active;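 active means growth rating at most 1 for wild type yeast while the TORC1 bypass strain still grows fully, rated 3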
Hits are given with their value; – = inactive; · = no result given. In the library only some 0.89% were active in any assay of this set; here they are far more common.

SMILES	RPL19A-GFP yeast	AGP1 TOR yeast	MEP2-GFP yeast	LAP4 TOR yeast	CIT2-GFP yeast	LAP4-GFP pick2	MEP2-GFP pick2	RPL19A GFP CP2	CIT2-GFP pick2	AGP1-GFP pick2	Yeast autofluor	others
CCC(=NCCCN(C)C)c1c(O)n(-c2ccc(OC)cc2)c(=O)[nH]c1=O	–	–	–	156	–	–	–	–	–	–	·
CCN(CC)CCC(=O)O[C@H]1CC[C@]2(C)C3CC[C@@]4(C)C(CC[C@]4(C)O)C3CC[C@H]2C1 (stereo partly drawn)	–	–	–	177	–	–	–	–	–	–	·
C=CCN1C(=O)/C(=C/c2cccs2)C(=O)NC1=S	–	–	–	204	–	–	–	–	–	–	–
C[C@]12CCC3C(CC[C@H]4C[C@H](O)CC[C@]34C)C1[C@@H](O)[C@@H](O)[C@@H]2O (stereo partly drawn)	–	–	–	–	–	·	·	·	·	·	·
CCC(=NC1CC1)c1c(O)n(-c2ccc(OC)cc2)c(=O)[nH]c1=O	–	–	–	–	–	·	·	·	·	·	·
CN(C)C(=O)Oc1ccnc2cc(Cl)ccc12	–	–	–	–	–	–	–	–	–	–	–
C[C@]12CCC3C(CC[C@H]4C[C@@H](O)CC[C@]34C)C1CC[C@@]2(O)C(F)(F)F (stereo partly drawn)	–	–	–	–	–	·	·	·	·	·	·
O=C1NC(=O)N(c2cccc(Cl)c2)C(=O)/C1=C\c1ccc(Sc2nc3ccccc3[nH]2)o1	–	–	–	–	–	·	·	·	·	·	·
Cc1noc(C)c1CC(=O)N1CCCC(N2CCN(c3ccccc3F)CC2)C1 (stereo not drawn)	–	–	–	–	–	·	·	·	·	·	·
O=C1NC(=O)N(CCC2=CCCCC2)C(=O)/C1=C\c1cccs1	–	–	–	–	–	·	·	·	·	·	·
O=C1NC(=O)N(CCc2ccc(F)cc2)C(=O)/C1=C/c1cccs1	–	–	–	172	–	·	·	·	·	·	–
OCC1CO1 (stereo not drawn)	–	–	–	–	–	·	·	·	·	·	·
Cc1ccc(/C=C2\C(=O)NC(=S)N(c3ccc(F)cc3)C2=O)s1	–	–	–	237	–	199	–	–	–	–	–
COc1ccc(-n2c(/C=C/c3ccc(O)c(OC)c3)nc3ccccc3c2=O)cc1	–	–	–	–	–	·	·	·	·	·	·
COc1cc(/C=C/[N+](=O)[O-])ccc1O	–	–	–	245	–	191	–	–	–	–	–
O=C1NC(=S)NC(=O)C1=Cc1ccc2c(c1)CCN2CCCCl	–	–	–	245	–	·	·	·	·	·	–
O=C(O)c1cc[c]([Hg][Cl])cc1	–	–	–	255	–	190	193	–	–	–	–
O=C1NC(=O)N(Cc2ccco2)C(=O)/C1=C/c1ccc(-c2cccc([N+](=O)[O-])c2)o1	–	–	–	169	–	·	·	·	·	·	–
COc1ccc(N2C(=O)/C(=C/c3cccs3)C(=O)NC2=S)cc1	–	–	–	–	–	–	–	63	–	–	–
CCc1c(-c2ccccc2)nc2ccccc2c1C(=O)N1CCC2(CC1)OCCO2	–	–	–	–	–	·	·	·	·	·	·
Cc1ccc(/C=C2\C(=O)NC(=S)N(c3ccccc3F)C2=O)s1	–	–	–	–	–	–	–	65	–	–	–
C[C@@H]1C[C@@H]([C@H](O)CC2CC(=O)NC(=O)C2)C(=O)[C@@H](C)C1	49	–	–	–	–	–	157	–	–	–	–	Yeast autofl DR=–;TORC1 bypass gr=–
C#C[C@@]1(O)CCC2C3CCC4=C/C(=N/OCC(=O)NC(CCC(N)=O)C(=O)O)CC[C@]4(C)C3CC[C@@]21C (stereo partly drawn)	–	–	–	–	–	·	·	·	·	·	·
CCN(CC)CCO	–	–	–	–	–	·	·	·	·	·	·
C#C[C@]1(O)[C@H](O)CC2C3CC[C@H]4C[C@@H](O)CC[C@]4(C)C3CC[C@@]21C (stereo partly drawn)	–	–	–	–	–	·	·	·	·	·	·
CCOC(=O)C1CCN(/C=C2/C(=O)NC(=S)N(c3ccccc3F)C2=O)CC1	–	–	–	–	–	·	·	·	·	·	·
O=C1NC(=O)N(c2ccccc2)C(=O)/C1=C/c1ccc(Sc2ccccc2)o1	–	–	–	170	–	·	·	·	·	·	–
CCCCCn1c(=O)c(C(=O)Nc2nc3ccccc3[nH]2)c(O)c2ccccc21	–	–	–	–	–	–	–	–	–	–	–
CN(C)C(=O)Oc1ccc(Cl)c2cccnc12	–	·	–	–	–	·	·	·	·	·	·
FC(F)(F)c1ccccc1CNCCc1c[nH]c2ccccc12	–	–	–	–	–	·	·	·	·	·	·
